HSF1 inhib: HSF1 inhibition; NIH3T3-HGL HSE-luciferase, MG132-induced, luminescence 8 h; active compounds read low; hit rate 0.77% among 300,000; AID 2098; activity change, negative = inhibition, % at 7.5 µM (by protocol);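 active = more than half of replicate wells show activity change below -50%, luminescence cut by over half; inconclusive = some wells, but at most half, below -50%; inactive = no replicate well below -50%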;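 note: luciferase reports HSF-1 transcriptional activity via heat shock element; 0% = median of DMSO wells and -100% = zero luminescence signal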
Vif imaging: blocks HIV Vif function | HEK293T cells, Vif self-association by quenched fluorescence, imaging, 24 h | hit rate 0.35% among 340,000 | inhibition, % at 7.49 µM; in the data active = inhibition above about 50%, passing the limit was not always enough; inconclusive = no clear call, values can overlap the other calls; inactive = below about 31%
HSF-1 act: increases HSF-1 driven luciferase reporter signal; NIH3T3-HGL HSF-1 luciferase reporter, MG132, 8 h; 100% = twice DMSO control signal; activation, % at 9 µM; hit rate 1.7% among 300,000; AID 504408;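 active = mean replicate activation of at least 50% with a set share of replicates each reaching 50%; inconclusive = only one of those two conditions met; inactive = mean below 50% and too few replicates reaching it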;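 note: 0% = median of the neutral control wells and 100% = twice that signal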
esBAF inh: blocks esBAF chromatin remodeling in mouse ES cells; Bmi1-luciferase knock-in reporter, 24 h; 100% = twice the neutral-well signal; reporter increase, % at 12.5 µM; hit rate 2% among 350,000; in the data active = activation above about 40%; inconclusive = no clear call, values can overlap the other calls;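 note: 0% = median of the plate's neutral control wells and 100% = double that signal; a rise in the Bmi1 reporter signal indicates esBAF inhibition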
* = called active by the depositor; ? = inconclusive; . = not tested or not shown. Hits are enriched below; roughly 3.4% of the tested compounds scored in any of these assays.

SMILES | HSF1 inhib | Vif imaging | HSF-1 act | esBAF inh
COc1ccc(-c2ccc(C(=O)Nc3ccc(NC(C)=O)cc3)c3occc23)c(C)c1 | . | -16 | . | -3
N#C/C(=C\c1ccc(OCc2ccc(C(=O)O)cc2)cc1)C(=O)N1CCOCC1 | -51* | 2 | -51 | .
Cc1ccc(S(=O)(=O)Nc2cccc3c2O[C@@H](CN(C)S(=O)(=O)c2cn(C)cn2)[C@@H](C)CN([C@@H](C)CO)C3=O)cc1 | . | . | . | -1
CCOC(=O)C1(Cc2cccc(OC)c2)CCCN(C(=O)c2cc(CC(C)C)[nH]n2)C1 (centres undefined) | 14 | . | 25 | .
COc1ccc(-c2nnc3n2N=C(C)CS3)cc1 | -6 | -3 | -13 | -6
COC(=O)c1ccc(/C=C(\C#N)c2ccccn2)cc1 | 43 | 7 | 86* | 102*
Cc1ccc(S(=O)(=O)NC(=O)Nc2ccc(Cl)cn2)cc1 | -5 | 19 | 6 | -7
COc1ccccc1NC(=O)Nc1nc(CC(=O)N2CCN(c3ccccc3)CC2)cs1 | 34 | -11 | 62* | 6
Cc1cccc(CSCCNC(=O)COc2ccc(Cl)cc2)c1 | -56* | 5 | -63 | .
C[C@@H]1CN([C@H](C)CO)S(=O)(=O)c2ccc(C#CC3CC3)cc2O[C@@H]1CN(C)C(=O)CC1CC1 | . | . | . | 4
Cc1c(Cl)cccc1NC(=O)c1cccc(OC(F)F)c1 | -72* | 12 | -77 | 50*
Cc1ccc(NC(=O)CS(=O)c2ccccc2N)c(C)c1 (centres undefined) | 15 | 10 | 49 | 50*
O=C(Nc1ccccc1Cl)NC1CCCCCCC1 | . | -7 | . | 59*
Cc1ccc(C(C(=O)NC2CCCCC2)N(C(=O)Cc2c[nH]c3ccccc23)c2ccccc2)o1 (centres undefined) | 32 | 7 | 58* | 6
O=C(Nc1ccccc1)Nc1ccccc1Br | 9 | -1 | 15 | .
O=C(COC(=O)c1cccs1)c1ccc2c(c1)OCCO2 | -52* | . | -60 | 19
O=C(Nc1ccc2c(c1)OCO2)Nc1ccc(F)cc1F | 28 | -6 | 46 | 30
COc1ccc(N(C(=O)CCl)C(C(=O)NCCc2ccccc2)c2cccs2)cc1 (centres undefined) | -93* | 3 | -94 | -3
CC(C)CCNC(=O)C(=O)NC1CCCC1 | 17 | -4 | 20 | 14
CNC(=O)C[C@@H]1CC[C@H]2[C@@H](COC[C@H](O)CN2S(=O)(=O)c2ccccc2Cl)O1 | . | . | . | -7
CC1CCC(NC(=O)C(=O)Nc2ccc3c(c2)OCO3)CC1 (centres undefined) | 21 | -5 | 34 | 56*
Cc1occc1C(=O)N/N=C/c1sc(N2CCOCC2)nc1-c1ccccc1 | -3 | -3 | 4 | .
O=C1c2ccccc2NC(c2ccc(F)cc2)N1Cc1ccco1 (centres undefined) | 4 | . | -11 | 0
O=C(CSc1ncnc2ccccc12)N1CCNC1=O | . | -3 | . | 42*
CO[C@H]1CN(C)C(=O)c2cc(NC(C)=O)ccc2OC[C@H](C)N(S(=O)(=O)c2cn(C)cn2)C[C@@H]1C | . | . | . | 3
SMILES | HSF1 inhib | Vif imaging | HSF-1 act | esBAF inh
CN(C)C(=O)c1cccc(-c2ccc3c(c2)[C@H]2[C@H](CCN2S(=O)(=O)c2ccccc2)[C@@H](CO)N3)c1 | . | . | . | 8
CCCCC(=O)Nc1sc(C(=O)N(CC)CC)c(C)c1C(=O)OC | -88* | 3 | -91 | 1
CN(C)CCCNC(=O)C[C@H]1CC[C@H]2[C@@H](COc3ccc(NC(=O)C4CCC4)cc3C(=O)N2C)O1 | . | . | . | -5
C[C@@H]1CN([C@H](C)CO)C(=O)Cc2cc(NC(=O)Nc3ccccc3)ccc2O[C@H]1CN(C)C(=O)Nc1ccc2c(c1)OCO2 | . | . | . | 2
COc1ccc(OC(=O)c2cnn(-c3ccccc3)c2C)cc1 | 26 | 0 | 41 | 67*
COc1ccc(-c2csc(-n3cccn3)n2)cc1 | 29 | -13 | 61* | 68*
CC(Cc1cccnc1)NC(=O)c1cc(COc2c(F)cccc2F)on1 (centres undefined) | 5 | -4 | -1 | .
Cc1c(-n2cc(C(=O)c3ccccc3O)cc(C#N)c2=O)c(=O)n(-c2ccccc2)n1C | 72 | 1 | 109* | -2
C[C@@H]1CN([C@@H](C)CO)S(=O)(=O)c2ccc(-c3cccc(C#N)c3)cc2O[C@@H]1CN(C)C | . | . | . | -4
Cc1nc([N+](=O)[O-])c(Br)n1Cc1ccccc1 | 49 | -3 | 77* | .
CCCc1cc(-c2n[nH]c(=S)n2-c2cccc(C)c2)cs1 | -1 | 4 | 26 | 45*
Cc1ccc(C(=O)Nc2cccc(-c3ccc(N4CCOCC4)nn3)c2)cc1 | 16 | 11 | 38 | 52*
C[C@H]1CN([C@@H](C)CO)C(=O)c2cccc(NC(=O)c3cnccn3)c2O[C@H]1CN(C)S(=O)(=O)c1ccc(F)cc1 | . | . | . | -2
COc1ccc(NC(=O)N(C)C[C@H]2Oc3c(NC(=O)NC(C)C)cccc3C(=O)N([C@@H](C)CO)C[C@@H]2C)cc1 | . | . | . | 3
O=C(Nc1ccc(Cl)c(Cl)c1)Nc1ccc(Br)cc1F | -11 | -4 | 4 | .
C[C@H](CO)N1C[C@H](C)[C@H](CN(C)C(=O)c2ccncc2)OCc2ccccc2-c2ccccc2C1=O | . | . | . | -5
Cc1cccc(NC(=O)c2ccccc2O)c1C | 68 | -8 | 124* | .
O=C(/C=C/c1ccco1)Nc1cccc(NC(=O)/C=C/c2ccco2)n1 | 46 | 4 | 81* | .
CCOC(=O)C(C)(C)N(Cc1ccc(C)cc1)S(=O)(=O)c1ccc(Cl)c([N+](=O)[O-])c1 | 40 | 3 | ? | .
C[C@@H]1CN([C@H](C)CO)C(=O)c2cc(NC(=O)Cc3ccccc3)ccc2O[C@@H](C)CCCCO[C@@H]1CN(C)C(=O)NC1CCCCC1 | . | . | . | 4
Cc1ccc(S(=O)(=O)Nc2ccc3c(c2)C(=O)N(C)[C@H]2CC[C@@H](CC(=O)NCCc4ccncc4)O[C@H]2CO3)cc1 | . | . | . | 5
COc1ccccc1-c1cn(CC[C@@H]2CC[C@@H](NC(=O)CCN3CCCCC3)[C@H](CO)O2)nn1 | . | . | . | -1
COc1cn(-c2ccccc2)nc1C(=O)Nc1ccccc1 | 12 | 12 | 15 | 60*
CCCC(=O)Nc1ccc2c(c1)C(=O)N(C)[C@H]1CC[C@@H](CC(=O)OC)O[C@H]1CO2 | . | . | . | -4
Cc1ccnc(N2CCCC(C(=O)NCc3cccs3)C2)n1 (centres undefined) | -66* | -1 | -72 | 0
SMILES | HSF1 inhib | Vif imaging | HSF-1 act | esBAF inh
COc1cc2c(cc1NC(=O)c1ccc3c(c1)OCO3)oc1ccccc12 | 36 | 8 | 49 | 47*
O=C(NCc1cccc(F)c1)c1cccc2c1C(=O)c1ccc(N3CCC(Cc4ccccc4)CC3)cc1S2(=O)=O | . | 121* | . | -2
COC(=O)c1ccc2c(c1)c(C#Cc1ccccc1)c(-c1ccccc1)n2C | . | -1 | . | 47*
CN(C(=O)CSc1nnc(-c2ccco2)o1)C1CCCCC1 | . | -5 | . | 41*
C[C@H]1CCCCO[C@@H](CN(C)C(=O)CCC(F)(F)F)[C@@H](C)CN([C@@H](C)CO)C(=O)c2cc(NS(=O)(=O)c3ccc(F)cc3)ccc2O1 | . | . | . | 1
COc1ccc(NC(=O)C(OC)c2ccccc2)cc1Cl (centres undefined) | 1 | -9 | 8 | -6
O=C(Nc1ccc(NC(=O)c2cccs2)cc1)c1ccco1 | 26 | -5 | 37 | 48*

Compound activity (PubChem)
